Assay outcomes from PubChem.
PINK1 expr mod: changes PINK1 expression. PINK1 immunofluorescence, high-content cytometry, 24 h. Potency, µM (highest dose often 76.6 µM), for the others: top-dose activation (PINK1 increase), hits mostly activators. 0.2% of 410,000 active; active = well fitted activation curve with a large enough effect; inconclusive = small, poorly fitted or top-dose-only effect; cell line not stated here; also: % of control where 0% means no effect; nearly all actives have a fitted effect of over 65% in size
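Cells are seeded, rested 12 hours, then given compound at five concentrations or DMSO for 24 hours. After fixation, blocking and antibody staining, PINK1 amount and mitochondrial localization are scored; CCCP serves as control.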
Epigenetic reg: regulators of epigenetic silencing causing reporter derepression in mouse cells; murine LDR cells, GFP reporter derepression, 30 h; Potency, µM (titrated, usually from 53.9 µM), for the others: top-dose GFP activation, hits mostly activators; 0.2% of 280,000 active; AID 1865; also: % of control where 0% means no effect; nearly all actives have a fitted effect of over 60% in size
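Murine LDR cells bearing a silenced CMV-driven GFP reporter were exposed to compound for 30 h at 37 C. After PBS washes, GFP-positive cells (20-120 um objects) counted by laser-scanning microplate cytometry.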
HTT cytoprotect: protects HTT-Q103 PC12 cells, measured by ATP; 0.14% of 230,000 active; Potency, µM (titrated, usually from 56.4 µM), for the others: cytoprotection (ATP increase), hits mostly activators; PC12 HTT-Q103 induced, cytoprotection, ATP luminescence, 40 h; also: % of control where 0% means no effect; nearly all actives have a fitted effect of over 45% in size
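ATP quantification (ATPlite) reports survival of PC12 cells in which tebufenozide, 100 nM final, switches on Htt exon 1 with 103 glutamines linked to GFP; compounds are titrated.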
HTT aggregate: inhibitors of mutant huntingtin aggregate formation in PC12 cells. 1.1% of 220,000 active. Potency, µM (highest dose often 46.1 µM), for the others: at the highest dose activity change, negative = inhibition, hits mostly inhibitors. PC12 HttQ103-GFP aggregates, Acumen cytometry, 40 h; also: % is scaled to controls: 0 for no effect and ±100 for the full control effect; nearly all actives have a fitted effect of over 60% in size
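PC12 cells stably carrying ecdysone-inducible HTT exon 1 Q103–GFP were induced with tebufenozide (100 nM final) and treated with library compounds in titration. GFP aggregates in lysates were counted by laser scanning cytometry.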
The depositor's hits bear a star; ? = inconclusive; / = no result given; [ ] = another dose, or the depositor's remark. Many of the other results were omitted from the sample, so hits are more common in it than they were. Unless noted, calls follow the shape of the dose curve; as a rule, active = well fitted curve in the direction sought with a large enough effect; inconclusive = small, poorly fitted or top-dose-only effect, or another doubt; inactive = no such curve, though single readings can be large; an effect the other way counts as inactive or inconclusive. Potency is read from the fitted curve at half-maximal effect.

SMILES	PINK1 expr mod	Epigenetic reg	HTT cytoprotect	HTT aggregate
O=C(Nc1ccc(F)cc1)Nc1ccc2snnc2c1	32µM*	-3%	/	/
CCCCN(CC)CCCNC(=S)Nc1ccc2nc(N3CCN(C)CC3)cc(C)c2c1	2%	2%	-9%	28µM*
CCOP(=O)(OCC)C(NC(=O)c1ccc(OC)c(OC)c1)c1ccccc1 (centres undefined)	2%	1%	-34%	-12%
COC(=O)C(N)CCCCN (centres undefined)	2%	/	/	/
CC(C)(C)c1ccc(-c2cn(-c3ccc(Br)cc3)c3[n+]2CCCS3)cc1	35µM*	2%	-39%[10 µM]	1.3µM*
CC(C)(C)c1ccc(C2C(C(=O)c3ccco3)=C(O)C(=O)N2CC2CCCO2)cc1 (centres undefined)	0%	/	/	/
Cc1ccc(CNC(=O)Cn2cc(C(=O)c3ccc(F)cc3)c(=O)c3ccc(C)nc32)cc1	0%	-1%	/	/
Cc1cc(C(=O)OCC(=O)c2cccc([N+](=O)[O-])c2)c2ccccc2n1	0%	0%	-2%[10 µM]	2%
COC(=O)c1cc(C(=O)NC(C)(C)CC(C)(C)C)cc([N+](=O)[O-])c1	1%	0%	-39%	?
CCOC(=O)c1c(C)c(C(=O)Nc2ccc(N(C)C)cc2)c(C)n1CC	11µM*	-2%	-83%	16%
CO[C@H]1[C@H](NC(=O)c2cccc(F)c2)c2ccccc2C12CCN(Cc1ccco1)CC2	0%	/	/	/
CCS(=O)(=O)c1nnnn1-c1ccccc1S(C)(=O)=O	26%[38.3 µM]	1%	13µM*	/
CCCCC(=O)NC(c1ccccc1OC)c1ccc2cccnc2c1O (centres undefined)	1%	3.5µM*	-54%[10 µM]	-9%[9.22 µM]
C=CCn1c(=O)n(CCOC)c(=O)c2sc3ccccc3c21	2%	-1%	17%[10 µM]	22µM*
CCCCCCOC(=O)C[N+](C)(C)CCOC1CC2CCC1(C)C2(C)C (centres undefined)	-4%[38.3 µM]	0%	-67%[10 µM]	6.3µM*
Cc1nn(Cc2ccc(Cl)cc2Cl)c(C)c1NC(=O)NC12CC3CC(CC(C3)C1)C2	1%	1%	-30%	25µM*
O=C(c1cc(COc2c(F)cccc2F)on1)N1CCC(c2ccncc2)CC1	0%	5%	-35%	20µM*
COc1cccc(Nc2nc(NCCO)c3ccccc3n2)c1	-1%	3%	-55%	8.9µM*
CC1=C(C#N)C(NC(=O)C2CC2)(C(F)(F)F)C(=O)N1 (centres undefined)	0%	-2%	-55%[10 µM]	0.32µM*
O=C(Nc1ccc(Cl)cc1)Nc1ccc(N2CCCC2)c(S(=O)(=O)Nc2ccccc2Cl)c1	2.8µM*	1%	1%[10 µM]	?
Cc1noc(/C=C/c2ccc(-c3ccccc3Cl)o2)c1[N+](=O)[O-]	?	7.1µM*	1%	16%
c1ccc(-c2cn(-c3ccccc3)c3[n+]2CCS3)cc1	-1%	-1%	-48%	?
O=C(Nc1cc(S(=O)(=O)N2CCOCC2)ccc1N1CCCCC1)c1ccccc1	1%	/	/	/
COc1cc(C(=O)COC(=O)C2CC2(Cl)Cl)cc(OC)c1OC (centres undefined)	-1%	/	/	/
CO[C@H](C(=O)[C@@H](O)[C@@H](C)O)C1Cc2cc3cc(O[C@H]4C[C@@H](O[C@H]5C[C@@H](O)[C@H](O)[C@@H](C)O5)[C@@H](O)[C@@H](C)O4)c(C)c(O)c3c(O)c2C(=O)[C@H]1O[C@H]1C[C@@H](O[C@H]2C[C@@H](O[C@H]3C[C@](C)(O)[C@H](O)[C@@H](C)O3)[C@H](O)[C@@H](C)O2)[C@H](O)[C@@H](C)O1 (some centres undefined)	/	/	-63%	0.22µM*
SMILES	PINK1 expr mod	Epigenetic reg	HTT cytoprotect	HTT aggregate
Cc1ccc(C(C)C)c(OCc2ccc(C(=O)N/N=C/c3ccc(O)c(O)c3)cc2)c1	?	0%	/	9%
COC(=O)c1cccc(S(=O)(=O)N(Cc2ccco2)Cc2cc3cc(OC)c(OC)cc3[nH]c2=O)c1	2%[38.3 µM]	1%	-5%	21%
O=C(Nc1ccc(Cl)cc1)N1CCC(c2nc(-c3ccccc3Cl)no2)CC1	13%	0%	-25%	11µM*
N#Cc1cc(NC(=O)c2ccc(F)cc2)c(=O)n2c1[nH]c1ccccc12	/	-1%	-162%	14µM*
CCCCc1ccc(Nc2nc(CCC)cc(=O)[nH]2)cc1	-5%	10%	20%[1.9 µM]	35µM*
Cc1ccccc1Nc1nnc(SCC(=O)NC(=O)Nc2ccc3c(c2)OCCO3)s1	/	-1%	10%[10 µM]	?
CCCCn1c(NCc2cc(Cl)ccc2O)nc2ccccc21	?	-1%	/	/
Cc1nc(C(F)(F)F)c(C(=O)N/N=C(\N)c2ccccn2)s1	0%	5%	-164%	22µM*
Cc1c(NS(=O)(=O)c2ccc3c(c2)OCCO3)cccc1-c1nc2cccnc2s1	2%	-1%	30%[10 µM]	8.9µM*
CC1(C)CC(=O)C(/C=N/c2ccccn2)=C(O)C1	6%[38.3 µM]	-4%	-5%	22µM*
CC1CCN(c2nc(-c3cccnc3)nc3scc(-c4ccccc4)c23)CC1	2%	0%	-7%[10 µM]	-17%
Cc1ccc(-c2csc(N3CCC(NS(=O)(=O)c4ccc5c(c4)OCCO5)CC3)n2)cc1	-1%	-1%	?	6.3µM*
CCOC(=O)c1cccc2c1-c1ccccc1/C2=N/O	-7%[38.3 µM]	-1%	19%	-5%
CSc1nsc(/C=C/Nc2ccc(C)cc2)c1C#N	15%	-1%	-5%	19%
COCCn1c(SCC(=O)N2CCOCC2)nnc1-c1ccco1	1%	/	/	/
CC1=NN(Cc2ccccc2)C(=O)C1C(c1ccccc1)C(C#N)C#N (centres undefined)	2%	-1%	24%	13%
C=CCN1C(=O)N/C(=C/c2ccc(N3CCOCC3)o2)C1=O	/	1%	/	5µM*
Cc1cc(Cl)c(OCCOCCN2CCCC(C)C2)c(Br)c1 (centres undefined)	4%	0%	-69%	13%
Cc1nc(NCCN2CCOCC2)c2oc3ccccc3c2n1	-1%	-5%	-8%	-9%
Cc1cccc(OC(C)C(=O)Nc2nonc2-c2ccc(Br)cc2)c1C (centres undefined)	18%	2%	/	/
Cn1c(C=O)c(C#CC(C)(C)O)c2ccccc21	1%	/	/	/
CCOC(=O)c1c(C)[nH]c(C)c1C(=O)COC(=O)c1ccc(Cl)nc1	-2%	/	/	/
CC(=O)c1ccc(N/N=C(/C(N)=O)C2=NC(C)(C)Cc3ccccc32)cc1	-6%	-1%	-21%[10 µM]	11µM*
O=C(COC(=O)c1cc(S(=O)(=O)N2CCOCC2)ccc1F)Nc1c(Cl)cccc1C(F)(F)F	0%	/	/	/
Cc1nc([N+](=O)[O-])c(Br)n1Cc1ccc(Cl)c(Cl)c1	-2%	1%	7%[10 µM]	8.9µM*
Cn1c(=O)n(CC(=O)N2CCN(c3nnc(-c4ccccc4)c4ccccc34)CC2)c2ccccc21	-2%[38.3 µM]	-1%	-17%[10 µM]	14µM*
O=S(=O)(NNc1ncc(C(F)(F)F)cc1Cl)c1ccc(F)cc1F	4%	/	/	/
CCn1c2ccc(OC)cc2c2nc3ccccc3nc21	-2%	-2%	3%[10 µM]	-7%
